Source: PubChem BioAssay AID1347426 (Functional Genomics Laboratory (NCATS/FGL), 2020)
Among all 31,000 sequences or so, about 1,400 (4.5%) were called active. Many of the other results were omitted from the sample, so actives are more common in it than they were. A number with no mark means an inactive call.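 Rule for the calls: active = median seed-adjusted z-score above 1 or below -1; inactive = the rest.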

Experiment: Novel Modifiers of Survival Motor Neuron (SMN) Protein: Gene Identification via Genome-wide siRNA Screen;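 note: luminescence tracks full-length SMN protein made from the SMN2 reporter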
Conditions: HEK293T SMN2-luciferase reporter, siRNA knockdown, 72 h; actives lie on both sides
Method in brief: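 siRNA screen, 10418 genes ×3 siRNAs; 1 pmol/well, lipid reverse transfection into HEK293T SMN2-luc reporter line. 72 h, 37 °C, 5% CO2; ONE-Glo readout. Data: neg-ctrl normalized, log10, MAD; hit = MAD >1.0 or < -1.0.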
Sequence CUUUUGAACAGAUCGAUGATT against EXO1 has a median seed-adjusted z-score of 0.547. CAGCUGUUGUUGAGCGAAUTT against CASP2 showed a median seed-adjusted z-score of 0.421. For GCAUGACCAUAAGAUCCUATT against NUAK2, the median seed-adjusted z-score was -0.0601. With GGAUAGUUACUGACCGGGATT against NCL the median seed-adjusted z-score was 1.33 (active). With CCUUUAGCACGGAUAGUUUTT against ACAT2 the median seed-adjusted z-score was 1.25 (active). For GUUAUACUGUGAGAUCUAATT against GPR160, the median seed-adjusted z-score was -0.278. Sequence GCAGCAUUAUAGUCGUAUUTT against PRSS7 has a median seed-adjusted z-score of 0.0614. For GUGCGAAAGAGAAUCUUAATT against SPIRE1, the median seed-adjusted z-score was 0.336. In the case of GAAGAGAACUCUAAGAUCATT against CAMK1G, the median seed-adjusted z-score is reported as -0.358. Work on GGAUUUGCCCUGACAAAAATT against ZRANB2 yielded a median seed-adjusted z-score of 0.441. With GAGAAAUGCUUGGAGUCCATT against FKBPL the median seed-adjusted z-score was -1.11 (active). With GCUCAGAAGCAGUAAUGCATT against PQBP1 the median seed-adjusted z-score was -1.12 (active). Work on CAUAGUAGAUCAAAUCUUATT against ZNF284 yielded a median seed-adjusted z-score of 0.21. Sequence GGAUGCGUUGAAUAAGUUUTT against MGAT4A has a median seed-adjusted z-score of 0.134. For CCUGAUUACUAUAAGAUCATT against BRD4, the median seed-adjusted z-score was 1.13 (active). AAGCUAUUGUGAUCUCUGATT against ZBTB3 showed a median seed-adjusted z-score of -0.0419. AGGUAGAAUGGACAAGUGATT against PPP1R11 gave a median seed-adjusted z-score of -0.498. In the case of GGUGUUUGAUUGUGAGAAUTT against UBE2G1, the median seed-adjusted z-score is reported as 0.174. CCAUCGCUUUCAGCAGACATT against DLX6 gave a median seed-adjusted z-score of 0.0275. GCAUCGACCGGGUUUAUGATT against KARS gave a median seed-adjusted z-score of -0.152. With GCUCAUCCCUGUGCAUGGUTT against LY6G5B the median seed-adjusted z-score was -1.29 (active). With CACCUACUCUGACAACCAATT against HSPA1L the median seed-adjusted z-score was -1.27 (active). CGCUGACCCUGGAGAUGUATT against CALY gave a median seed-adjusted z-score of 0.216. GGACAUUGAUUAUAUUGGATT against GALC gave a median seed-adjusted z-score of 0. CAUUAAAGGUUUACCCAAUTT against IDH1 showed a median seed-adjusted z-score of 0.421. For GCACUAAUCUGCAAACUGUTT against SPTB, the median seed-adjusted z-score was 0.153. In the case of CGAGAAAGAAUUCCACUUUTT against HOXC5, the median seed-adjusted z-score is reported as 0.507. For CAUAUGAUCCAGACAAGAATT against ZNF425, the median seed-adjusted z-score was 0.0841. In the case of AAACACCGCUGUUCCGUAATT against MED8, the median seed-adjusted z-score is reported as -1.61 (active). Work on GCCUGAACCUCAUCCUUAUTT against ENPP1 yielded a median seed-adjusted z-score of -0.273. In the case of GGAAAGAGAUCUACCGCAATT against MYST1, the median seed-adjusted z-score is reported as 0. Work on GCAUCUAAAGAGCUACAGATT against ZNF584 yielded a median seed-adjusted z-score of 0.172. Sequence CAAAGACAAGGUCCCAUUUTT against IFI35 has a median seed-adjusted z-score of 0.105. Sequence GCUGGUCCCUUGGAUAAGATT against MED1 has a median seed-adjusted z-score of -0.855. For CACGAAAACUUACCCAGAATT against DGUOK, the median seed-adjusted z-score was 0.0168. With GAAAACCGCAGAUAAAGUATT against NFRKB the median seed-adjusted z-score was 0.787. In the case of CUGCCUUGAUGACACCAGATT against TRIM16, the median seed-adjusted z-score is reported as 0.345. Work on GGAAUACCAUGAGCUGUUATT against OSBP yielded a median seed-adjusted z-score of 0.256. With GAAGCAGUGCCAAUGAACATT against TCEB2 the median seed-adjusted z-score was 1.28 (active). GGAUAUCUUCUAUGAUCUATT against SMAD7 showed a median seed-adjusted z-score of -0.25. For GAUGAACCCUGGAACUUCATT against ZNF354B, the median seed-adjusted z-score was 0.393. For GGCACAUGGUUAACCUGGATT against GPX4, the median seed-adjusted z-score was -1.18 (active). GGUGUAUGCUGAGGUGAAATT against EIF2C1 showed a median seed-adjusted z-score of 0.215. For GCAUCGACAUGUCCUGGGATT against PUF60, the median seed-adjusted z-score was 2.26 (active). Work on CACUAGAUCGCGAUAAUAATT against DDB1 yielded a median seed-adjusted z-score of 0.231. For CCGUAUGUUUUGCUGCAAATT against ABCC4, the median seed-adjusted z-score was -1.66 (active). With GCAUUGGAGGUGAUCCUUUTT against SUCLG1 the median seed-adjusted z-score was -0.63. Work on CCUGAAAUCAUAGAGUUAATT against KCNMA1 yielded a median seed-adjusted z-score of 0. CUACUGGACUGAUCAAGCUTT against CTCFL showed a median seed-adjusted z-score of -0.362. AGGACAAGCUGAAAAUCCATT against ZBTB7C gave a median seed-adjusted z-score of 0.447. With GAAACCAUCGGGAAGAUUUTT against VWA2 the median seed-adjusted z-score was 0.584. With GCAUGGUACUCUAUAGUCUTT against FAT4 the median seed-adjusted z-score was -0.363. GAAGAGCAGUGUACCAUCATT against STARD8 showed a median seed-adjusted z-score of -0.135. In the case of GUCUCGUAGUGUUAUGUCUTT against GBA2, the median seed-adjusted z-score is reported as 0.143. In the case of GAGGCAGUCUUAGAGGAAATT against SPATA21, the median seed-adjusted z-score is reported as -1.03 (active). For UGACAGUGACGGAUGCUAATT against OPLAH, the median seed-adjusted z-score was -0.233. CUAUUUUACCUUUACAAGATT against ALDH1A2 showed a median seed-adjusted z-score of 0.564. GCACGUCGAGCAAUCCAAATT against MYOD1 gave a median seed-adjusted z-score of 0.309. CCAUUAUGAUCGUAAGGCATT against GCNT4 showed a median seed-adjusted z-score of -0.0629. For ACCGCUAUGUCUACAUGUUTT against FADS6, the median seed-adjusted z-score was -0.637. Work on AGAAGUUCAUGGUCGGAGATT against SULT1A1 yielded a median seed-adjusted z-score of -0.26. With GAAAUACCCUAUUACCAAATT against MED26 the median seed-adjusted z-score was -1.86 (active). Work on UGGAGAGACUUAUCCAAGATT against CKMT1B yielded a median seed-adjusted z-score of -0.929. GCCCUGAAGAUAUCGUGAATT against PARVG gave a median seed-adjusted z-score of 0.321. For AUGUACAAGUGUCAGCUAATT against VEGFC, the median seed-adjusted z-score was -0.41. GGCUAGCUGAUAUCAGUUUTT against DDX31 showed a median seed-adjusted z-score of 0.0144. GGUACAUCGCGAUAUCAAATT against YSK4 gave a median seed-adjusted z-score of -0.181. Work on CAAUCACUGUGGAAUAUCATT against INPPL1 yielded a median seed-adjusted z-score of 0.199. CUUUAUGACUUAGAGUUAATT against BAAT gave a median seed-adjusted z-score of 0.641. With CCAACAAACUCACCAUACATT against KREMEN1 the median seed-adjusted z-score was 0. With GCAUUUACUCGCUCUUCAATT against KCNK12 the median seed-adjusted z-score was 1.04 (active). For CCCAGUCUGUGAAACCGAATT against JMJD3, the median seed-adjusted z-score was 0.871. For GAUCUUGGAUGGAUUGCUATT against OCA2, the median seed-adjusted z-score was 0.457. For GAAGGAUUUUGAGCCCGAATT against LETM1, the median seed-adjusted z-score was -0.491. For GGAAUUCCUUUAAUGACGATT against RYR3, the median seed-adjusted z-score was 0. In the case of GCUACGAGUUUACUAUCUUTT against TNIK, the median seed-adjusted z-score is reported as 0.154. With CAUGGGACCUGAUUCAAGATT against FCER2 the median seed-adjusted z-score was -1.75 (active). With CCAUCACCUUCAAUCCGCUTT against PEMT the median seed-adjusted z-score was 0.0218. With CUGCGGACCCAAUACAUGATT against ARID3A the median seed-adjusted z-score was -1.11 (active). Work on GGUUGACAGUGUGCCUAAATT against NRIP1 yielded a median seed-adjusted z-score of 0.789. For GAUCCACCUUAUACUCAUATT against EPS8, the median seed-adjusted z-score was 0. With CGCCUUAUACUUUACCAAATT against MGC16703 the median seed-adjusted z-score was 0.55. Sequence GCCCUAGAAAGGUCACUGATT against AKR1CL1 has a median seed-adjusted z-score of 0.488. In the case of GAAAUCGACUCUCACCAAATT against IL18RAP, the median seed-adjusted z-score is reported as -0.681. For GAUCUGUGGUUGCAAACGATT against TRMT1, the median seed-adjusted z-score was -0.224. For CAUCGAAUCCUUACCCGAATT against AASDHPPT, the median seed-adjusted z-score was 0.64. With CUAAGAUGGUUAUCAAGAATT against SLC1A2 the median seed-adjusted z-score was 0.249. With UCGAUAUUCUAAGAUCACATT against UBE2D3 the median seed-adjusted z-score was 1.62 (active). GAGCAUGUUUUUACCCUUUTT against MGC17403 showed a median seed-adjusted z-score of 0.204. GCUCAUUCCUUCUACAAUUTT against CACNA1G showed a median seed-adjusted z-score of 0.436. With GCUGCGAGCUCGAAACUUUTT against SEC14L4 the median seed-adjusted z-score was -0.714. GGGCAUCGCUAAACCCAAATT against LIF showed a median seed-adjusted z-score of 0.273. In the case of CGCCUCCAGUUUUAACUCUTT against POU2F3, the median seed-adjusted z-score is reported as -1.53 (active). With CUCCUGAGAUAAUAAUGAATT against RFC3 the median seed-adjusted z-score was 0.733. For CAGUCCCUCUAUCACAUAUTT against ERH, the median seed-adjusted z-score was -1.25 (active). Sequence GGACCUCCCUUCAACAUCATT against DYSF has a median seed-adjusted z-score of -0.23. For CGUGUACAAGGCUCUAACATT against EPN3, the median seed-adjusted z-score was 0.184. In the case of GGAUGUGGUAGUACAGAAATT against PSMD2, the median seed-adjusted z-score is reported as -1.44 (active). Sequence CGACAUUGGUGACCCUCUUTT against DDOST has a median seed-adjusted z-score of -0.315. In the case of GGAAAUCCAUCUACCGCUATT against SORL1, the median seed-adjusted z-score is reported as 0.357. Sequence CCAUCCUUAGAGUUCCUUATT against SLC23A3 has a median seed-adjusted z-score of -0.254. For CUUGCAAUGUCGAAGCUUATT against CDH8, the median seed-adjusted z-score was 0.169. With GGAGGUGACCUUCCAGGAATT against RAB17 the median seed-adjusted z-score was 0.473. With CAGUAUCCAUGGUGAUCUATT against ZP2 the median seed-adjusted z-score was 0.0455. In the case of CCAGUGUACUCAGUCUAUUTT against STAM2, the median seed-adjusted z-score is reported as -0.24. In the case of AAAUCUCAAUGGUCGCUAUTT against FCN3, the median seed-adjusted z-score is reported as -0.112. In the case of GCUCAUUGGUACAAUGUCATT against POLE, the median seed-adjusted z-score is reported as -1.55 (active). CCACACCAUUAUGACCAUUTT against FUT1 showed a median seed-adjusted z-score of 0.000845. For GGACCAAGAGGAUUGAGUATT against CLSTN2, the median seed-adjusted z-score was 0.
